What is called AC50 is the concentration at which the activity in the assay is half-maximal.

The results in this text go back to PubChem BioAssay (EPA / NIEHS).

Read-out in assay [1]: Macrophage colony-stimulating factor (MCSF), CSF1 (gene 1435)
As to the kind of experiment: BSK_hDFCGF_MCSF: BioMAP Diversity Plus: hDFCGF Assay for Macrophage colony-stimulating factor (MCSF) Biomarker Activity (AID 2283060). The conditions noted are these: primary human foreskin fibroblasts; actives raise or lower the signal. In outline: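 Primary human foreskin fibroblasts dosed with chemical; 24 h later, M-CSF quantified by ELISA; curves fitted in both directions vs DMSO negative control.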

Assay [2] can be described thus: BSK_hDFCGF_SRB: Viability Assessment in the BioMAP Diversity Plus: hDFCGF Assay (AID 2283061).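 Also: cells exposed to compound for 24 h before the read.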 The conditions noted are these: primary human foreskin fibroblasts. In outline:
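Readout is SRB absorbance at 560 nm, reflecting total protein in parallel cultures of human foreskin fibroblasts harvested 24 h after chemical dosing. Activity was fitted bidirectionally relative to DMSO.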

Read-out in assay [3]: TIMP metallopeptidase inhibitor 1 (TIMP1), TIMP1 (gene 7076)
As to the kind of experiment: BSK_hDFCGF_TIMP1: BioMAP Diversity Plus: hDFCGF Assay for TIMP metallopeptidase inhibitor 1 (TIMP1) Biomarker Activity (AID 2283062). The conditions noted are these: primary human foreskin fibroblasts; actives raise or lower the signal. The gist of the method:
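Human skin fibroblasts (primary), hDFCGF system; compound exposure 24 h; TIMP-1 by ELISA; bidirectional fit vs DMSO negative control; overt cytotoxicity by SRB in parallel wells.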

Read-out in assay [4]: Monokine induced gamma interferon (MIG), CXCL9 (gene 4283)
Briefly: BSK_hDFCGF_MIG: BioMAP Diversity Plus: hDFCGF Assay for Monokine induced gamma interferon (MIG) Biomarker Activity (AID 2283063). The conditions noted are these: primary human foreskin fibroblasts; actives raise or lower the signal. In outline:
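Chemicals were added to primary human foreskin fibroblast cultures, which were sampled 24 h later. MIG levels were then quantified by ELISA and responses fitted in both directions relative to DMSO.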

Read-out in assay [5]: Matrix Metallopeptidase 1 (MMP1), MMP1 (gene 4312)
As to the kind of experiment: BSK_hDFCGF_MMP1: BioMAP Diversity Plus: hDFCGF Assay for Matrix Metallopeptidase 1 (MMP1) Biomarker Activity (AID 2283064). The conditions noted are these: primary human foreskin fibroblasts; actives raise or lower the signal. In outline: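 Human foreskin fibroblasts exposed to chemical for 24 h; MMP1 detected by ELISA, with DMSO as baseline for bidirectional fitting.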

Read-out in assay [6]: Vascular cell adhesion molecule 1 (VCAM1), VCAM1 (gene 7412)
As to the kind of experiment: BSK_hDFCGF_VCAM1: BioMAP Diversity Plus: hDFCGF Assay for Vascular cell adhesion molecule 1 (VCAM1) Biomarker Activity (AID 2283065).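 As to AC50: VCAM-1 protein level quantified by ELISA after 24 h chemical exposure.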 The note with it: primary human foreskin fibroblasts; actives raise or lower the signal. The gist of the method: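 Human foreskin fibroblast primary cells, chemical exposure 24 h; VCAM-1 by ELISA; bidirectional fit, DMSO = negative control/baseline.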

Read-out in assay [7]: Plasminogen activator inhibitor-1 (PAI1), SERPINE1 (gene 5054)
Briefly: BSK_hDFCGF_PAI1: BioMAP Diversity Plus: hDFCGF Assay for Plasminogen activator inhibitor-1 (PAI1) Biomarker Activity (AID 2283066). The conditions noted are these: primary human foreskin fibroblasts; actives raise or lower the signal. In outline:
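Fibroblasts from human foreskin were treated with test chemical. After 24 h, PAI-1 was measured by ELISA. Activity was fitted in both directions relative to DMSO.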

Read-out in assay [8]: Intercellular Adhesion Molecule 1 (ICAM1), ICAM1 (gene 3383)
As to the kind of experiment: BSK_KF3CT_ICAM1: BioMAP Diversity Plus: KF3CT Assay for Intercellular Adhesion Molecule 1 (ICAM1) Biomarker Activity (AID 2283067). The note with it: primary human keratinocytes with fibroblasts; actives raise or lower the signal. The gist of the method: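 ICAM-1 levels are measured by ELISA 24 h after dosing a primary human co-culture of keratinocytes and foreskin fibroblasts. Activity in either direction is fitted relative to DMSO vehicle.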

Read-out in assay [9]: Interferon-gamma inducible Protein 10 (IP10), CXCL10 (gene 3627)
Briefly: BSK_KF3CT_IP10: BioMAP Diversity Plus: KF3CT Assay for Interferon-gamma inducible Protein 10 (IP10) Biomarker Activity (AID 2283068). The conditions noted are these: primary human keratinocytes with fibroblasts; actives raise or lower the signal. The gist of the method: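 ELISA read-out of IP-10 after 24 h chemical dosing of human skin primary co-culture (keratinocytes, foreskin fibroblasts). Gain or loss of signal relative to DMSO, bidirectional curve fit.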

The nature of assay [10]: BSK_KF3CT_SRB: Viability Assessment in the BioMAP Diversity Plus: KF3CT Assay (AID 2283069).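 Also: read 24 h after compound addition; fitted for both signal gain and loss against DMSO baseline.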 The note with it: primary human keratinocytes with fibroblasts. The gist of the method:
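Overt cytotoxicity is assessed as total protein by sulforhodamine B staining in parallel human skin co-cultures at 24 h after dosing. DMSO serves as negative control and baseline.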

Read-out in assay [11]: Interleukin-1 alpha (IL1a), IL1A (gene 3552)
As to the kind of experiment: BSK_KF3CT_IL1a: BioMAP Diversity Plus: KF3CT Assay for Interleukin-1 alpha (IL1a) Biomarker Activity (AID 2283070). The conditions noted are these: primary human keratinocytes with fibroblasts; actives raise or lower the signal. In outline: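 Readout is IL-1a level by ELISA, compared bidirectionally with DMSO as baseline. Cells: human keratinocytes co-cultured with foreskin fibroblasts, harvested 24 h post-dose.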

Read-out in assay [12]: TIMP metallopeptidase inhibitor 2 (TIMP2), TIMP2 (gene 7077)
Briefly: BSK_KF3CT_TIMP2: BioMAP Diversity Plus: KF3CT Assay for TIMP metallopeptidase inhibitor 2 (TIMP2) Biomarker Activity (AID 2283071). The note with it: primary human keratinocytes with fibroblasts; actives raise or lower the signal. The gist of the method:
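Chemicals were dosed onto human skin primary co-cultures of keratinocytes and foreskin fibroblasts, and TIMP-2 was measured by ELISA after 24 hours. Activity in either direction was fitted relative to DMSO.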

Read-out in assay [13]: Transforming growth factor beta 1 (TGFb1), TGFB1 (gene 7040)
Briefly: BSK_KF3CT_TGFb1: BioMAP Diversity Plus: KF3CT Assay for Transforming growth factor beta 1 (TGFb1) Biomarker Activity (AID 2283072). The conditions noted are these: primary human keratinocytes with fibroblasts; actives raise or lower the signal. In outline:
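KF3CT co-culture (keratinocytes + fibroblasts), 24 h exposure → TGF-b1 ELISA → bidirectional fit, DMSO = baseline. Parallel SRB total-protein staining (0.1% SRB, 10% TCA fixation, 560 nm) for cytotoxicity.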

Read-out in assay [14]: C-C motif chemokine 2 (Homo sapiens) (UniProt P13500)
Briefly: BSK_KF3CT_MCP1: BioMAP Diversity Plus: KF3CT Assay for Monocyte Chemoattractant Protein 1 (MCP1/CCL2) Biomarker Activity (AID 2283073). The conditions noted are these: primary human keratinocytes with fibroblasts; actives raise or lower the signal. In outline: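 ELISA readout of MCP-1 after 24 h chemical dosing of a human skin primary co-culture of keratinocytes and foreskin fibroblasts. Activity was fitted in both directions against DMSO.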

Read-out in assay [15]: urokinase plasminogen activator (uPA), PLAU (gene 5328)
Briefly: BSK_KF3CT_uPA: BioMAP Diversity Plus: KF3CT Assay for urokinase plasminogen activator (uPA) Biomarker Activity (AID 2283075). The note with it: primary human keratinocytes with fibroblasts; actives raise or lower the signal. In outline:
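Values derive from bidirectional fitting against DMSO controls. Keratinocyte/foreskin fibroblast co-cultures received chemical; 24 h later uPA was detected by ELISA, with SRB total-protein staining in parallel wells for overt cytotoxicity.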

Read-out in another assay: CD40, CD40 (gene 958)
As to the kind of experiment: BSK_LPS_CD40: BioMAP Diversity Plus: LPS Assay for CD40 Biomarker Activity (AID 2283076). The conditions noted are these: primary human HUVEC with PBMC; actives raise or lower the signal. The gist of the method: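 Cells were dosed, incubated 24 h, then assayed for CD40 by ELISA. Gain or loss of signal was analysed relative to DMSO controls. The culture paired human umbilical vein endothelium with peripheral blood mononuclear cells.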

Read-out in assay [16]: E-selectin (Homo sapiens) (UniProt P16581)
As to the kind of experiment: BSK_LPS_Eselectin: BioMAP Diversity Plus: LPS Assay for Eselectin Biomarker Activity (AID 2283077). The conditions noted are these: primary human HUVEC with PBMC; actives raise or lower the signal. In outline:
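Primary human vascular co-culture (endothelium plus PBMC) was dosed with chemical, then E-selectin quantified by ELISA at 24 h. Endpoint values derive from bidirectional curve fitting relative to DMSO.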

Read-out in assay [17]: Interleukin-8 (IL8), CXCL8 (gene 3576)
As to the kind of experiment: BSK_LPS_IL8: BioMAP Diversity Plus: LPS Assay for Interleukin-8 (IL8) Biomarker Activity (AID 2283078). The note with it: primary human HUVEC with PBMC; actives raise or lower the signal. The gist of the method:
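Readout is IL-8 by ELISA, taken 24 h after compounds were added to LPS-stimulated endothelial/PBMC co-cultures. Both increases and decreases relative to DMSO control were scored through bidirectional fitting.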

Assay [18] in a line: BSK_LPS_SRB: Viability Assessment in the BioMAP Diversity Plus: LPS Assay (AID 2283079).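 Also: total protein by sulforhodamine B absorbance as a cytotoxicity measure; measured one day after compound addition; fitted in both directions against DMSO so loss or gain of signal counts.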 The conditions noted are these: primary human HUVEC with PBMC. The gist of the method: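 Readout is SRB absorbance at 560 nm (0.1% stain, TCA-fixed parallel cultures) as a total-protein cytotoxicity measure. Cells: primary human umbilical vein endothelium plus peripheral blood mononuclear cells, 24 h after chemical exposure; DMSO served as baseline.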

The source made the active and inactive calls. The calls were made as follows: active = hit-call score of the fitted dose curve at least 0.9, where 1 is the maximum; inactive = score below 0.9.

Sequence of E-selectin (Homo sapiens) (P16581 whole entry, looked up): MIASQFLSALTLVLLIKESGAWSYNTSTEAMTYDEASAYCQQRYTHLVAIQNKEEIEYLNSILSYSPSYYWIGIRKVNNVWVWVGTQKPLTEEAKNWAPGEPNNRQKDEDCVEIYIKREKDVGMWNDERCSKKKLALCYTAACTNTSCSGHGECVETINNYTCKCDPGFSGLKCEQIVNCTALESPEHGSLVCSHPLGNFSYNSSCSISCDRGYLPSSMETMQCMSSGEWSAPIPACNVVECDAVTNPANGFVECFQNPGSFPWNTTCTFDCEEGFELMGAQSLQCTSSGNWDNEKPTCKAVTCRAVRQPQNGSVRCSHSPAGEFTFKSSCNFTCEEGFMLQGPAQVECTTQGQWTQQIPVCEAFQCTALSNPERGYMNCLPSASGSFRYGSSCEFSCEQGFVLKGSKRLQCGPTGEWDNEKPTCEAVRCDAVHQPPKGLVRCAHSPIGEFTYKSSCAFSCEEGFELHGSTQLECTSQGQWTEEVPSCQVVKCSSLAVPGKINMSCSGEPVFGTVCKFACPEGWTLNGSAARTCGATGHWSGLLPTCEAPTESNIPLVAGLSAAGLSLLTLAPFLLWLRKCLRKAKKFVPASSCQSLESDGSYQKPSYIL

Regarding `OCCN1CN(CCO)CN(CCO)C1`, the AC50 in assay [1] was 20 µM (active); in [4] it was 20 µM (active); in assay [6] it was 15.5 µM (active); in [8], 20 µM (active); in assay [11], 5.9 µM (active); in assay [13], 3.97 µM (active). In addition, the AC50 with CD40, CD40 (gene 958) was 36 µM (active); in [16] it was 29.9 µM (active); in assay [17], 28.2 µM (active). Also, the outcome in assay [2], in assay [3], in assay [5], in [7], in assay [9] and in assay [10] was inactive. In addition, the outcome in [12], in assay [14], in assay [15] and in assay [18] was inactive.
On to `COc1cc(OC)nc(NC(=O)NS(=O)(=O)Nc2ccccc2C(=O)N(C)C)n1`, for which the outcome in [1], in assay [2], in assay [3], in [4], in assay [5] and in assay [6] was inactive. Also, the outcome in assay [7], in assay [8], in assay [9], in [10], in assay [11] and in assay [12] was inactive. For the same molecule, the outcome is “inactive” in assay [13]; “inactive” in [14]; “inactive” in assay [15]; “inactive” in the assay with CD40, CD40 (gene 958); “inactive” in assay [16]; “inactive” in assay [18]. Further, the AC50 in assay [17] was 0.055 µM (active).
Take `O=P(O)(O)CCC(F)(F)C(F)(F)C(F)(F)C(F)(F)C(F)(F)C(F)(F)F`: the result in [1], in assay [2], in [3], in assay [4], in assay [5] and in assay [6] was inactive. Moreover, the outcome in assay [7], in [8], in [9], in assay [10], in assay [11] and in assay [12] was inactive. The outcome in assay [14] is “inactive”; in assay [15], “inactive”; in the assay with CD40, CD40 (gene 958) it was “inactive”; in [16], “inactive”; in [17], “inactive”; in [18], “inactive”.
